Hits are enriched below; roughly 8.7% of the tested compounds scored in any of these assays.
Pf growth 96h = Primary qHTS for delayed death inhibitors of the malarial parasite plastid, 96 hour incubation | Potency, µM (titrated, usually from 28.7 µM), for inactives: at the highest dose activity change, negative = inhibition, actives largely listed as inhibitors | AID 504834, 2011 | 320,000 tested, 6.9% active | P. falciparum luciferase reporter growth, 96 h
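Cell-based qHTS: luciferase-tagged P. falciparum in erythrocytes (2% hematocrit, 0.05% parasitemia final) incubated with compounds for 96 hours, 37 C, 5% CO2; luciferase detection reagent then added and luminescence measured.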
VACV Venus inh = qHTS for Stage-Specific Inhibitors of Vaccinia Orthopoxvirus: Venus Reporter Primary qHTS; Vaccinia virus Venus reporter expression, fluorescence; Potency, µM (doses to about 36.5 µM), inactives show at the highest dose activity change, negative = inhibition, usual class: inhibitors; 330,000 tested, 0.46% active; AID 720580, 2013; calls by dose curve; tested in A549 cells; further: nearly all actives have a fitted effect of over 30% in size
AMA1-RON2 inh = qHTS for Inhibitors of AMA1-RON; Towards Development of Antimalarial Drug Lead: Primary Screen; Plasmodium falciparum AMA1 (3D7) - RON2 peptide interaction; AlphaScreen AMA1-biotinylated RON2 peptide binding; Potency, µM (titrated, usually from 58.2 µM), for inactives: at the highest dose activity change, negative = inhibition, usual class: inhibitors; 360,000 tested, 0.2% active;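 further: 0% = vehicle wells and -100% = peptide control; nearly all actives have a fitted effect of over 45% in size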
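AMA1 (3D7) with his tag at 25 nM final met compounds first, then biotinylated RON2 peptide at 25 nM; detection used donor plus acceptor beads, 10 µg/mL apiece, read by AlphaScreen after 30 min at room temperature.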
Pf growth 48h = Primary qHTS for delayed death inhibitors of the malarial parasite plastid, 48 hour incubation; Potency, µM (top dose mostly 28.7 µM), for the others: at the top dose activity change, negative = inhibition, hits mostly inhibitors; 310,000 tested, 5.9% active; P. falciparum luciferase growth in erythrocytes, 48 h
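Growth was read as firefly luciferase luminescence after a 48 h, 37 C, 5% CO2 exposure of compounds to reporter-bearing P. falciparum cultures (0.1% parasitemia, 2% hematocrit final) in Albumax-supplemented RPMI 1640.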
VACV mCherry inh = qHTS for Stage-Specific Inhibitors of Vaccinia Orthopoxvirus: mCherry Reporter Primary qHTS | Vaccinia virus mCherry reporter infection, fluorescence | Potency, µM (doses to about 36.5 µM), for the others: at the highest dose activity change, negative = inhibition, most hits filed as inhibitors | 310,000 tested, 0.63% active | AID 720579, 2013; calls by dose curve; tested in A549 cells; further: nearly all actives have a fitted effect of over 35% in size
* = called active by the depositor; i = inactive; ? = inconclusive; / = no result shown; [ ] = remark or other dose. Unless noted, the call rests on the fitted dose curve; in most records, active means well fitted curve in the direction sought with a large enough effect; inconclusive means small, poorly fitted or top-dose-only effect, or another doubt; inactive means no such curve, though single readings can be large; an effect the other way counts as inactive or inconclusive. Unless noted, on the % scale 0 is the no-effect control and ±100 the full control effect; potency means the concentration at half of the fitted maximal effect.

SMILES	Pf growth 96h	VACV Venus inh	AMA1-RON2 inh	Pf growth 48h	VACV mCherry inh
COc1ccc(C(=O)NCCCc2nc3ccccc3n2Cc2cc(C)ccc2C)cc1OC	10µM*	?	-7%	12µM*	-13%
COc1cc(OC)c(/C=C/c2ccc3ccccc3[n+]2[O-])c(OC)c1	/	-8%	/	/	-10%
Cc1ccccc1C1c2[nH]c3ccccc3c2C[C@H]2C(=O)N(C3CCN(Cc4ccccc4)CC3)CC(=O)N12 (some centres not stated)	0.33µM*	/	/	3.3µM*	/
CCOc1ccc(NC(=O)CN(C)C(=O)CCCc2c[nH]c3ccccc23)cc1OCC	?	-18%	-5%	10µM*	?
CCOC(=O)c1cc(-c2ccccc2)n(CCC(=O)N2CCN(c3ccccc3OC)CC2)c1C	?	-25%	-27%	9.3µM*	-24%
Cc1ccc(NC(=O)C2CCN(S(=O)(=O)c3ccc4c(c3)OCCO4)CC2)c(O)c1	12µM*	-11%	-13%	?	-25%
FC(F)Oc1ccc(-c2csc(=Nc3cccnc3)n2CC2CCCO2)cc1 (configuration not stated)	13µM*	-25%	-16%	?	-27%
Cc1ccccc1N(CC(=O)NCCSCc1ccccc1)S(C)(=O)=O	12µM*	/	2%	-14%	/
CCOc1ccccc1C=NNC(=O)C(=O)NN=Cc1ccccc1OCC	/	-11%	30%	/	i
COc1cc(OC)cc(C(=O)Nc2ccc3nc(N4CCCCC4)cc(C)c3c2)c1	/	-13%	/	/	-10%
CC1=NN(C(N)=S)C(=O)C1N=Nc1c(Br)cc(Br)cc1Br (configuration not stated)	-20%	-7%	63%	15%	-9%
COC(=O)c1ccc2c(=O)[nH]c(CN3c4ccccc4CC3C)nc2c1 (configuration not stated)	3.3µM*	/	41%	?	/
COc1cc(C(=O)N(Cc2cccc(Cl)c2)C2CCS(=O)(=O)C2)cc(OC)c1OC (configuration not stated)	/	/	-8%	?	/
COc1ccccc1CC(=O)N(Cc1ccccc1)c1ccc(C)cc1	9.3µM*	/	-7%	?	/
Nc1cccc(C(=O)OCC(=O)Nc2cccc3c2C(=O)c2ccccc2C3=O)c1	-12%	-28%	-11%	20%	?
Cn1c(=O)c(C(=O)NCCc2ccccc2)c(O)c2ccccc21	?	-4%	25%	39%	?
CCC(=O)Oc1ccc2ccccc2c1CNC(=O)c1ccccc1	9.3µM*	-15%	-9%	?	-29%
CC(=O)Nc1ccc(NS(C)(=O)=O)cc1	4.7µM*	-10%	0%	/	-4%
COc1cccc(CNC(=O)CCCn2ncn3c(cc4occc43)c2=O)c1OC	/	-8%	/	/	-9%
COC(=O)CNC(c1ccccc1)c1cc(Br)ccc1NC(=O)c1ccccc1 (configuration not stated)	/	4%	/	/	2%
COc1ccc(/C=N/NC(=O)c2nn(-c3ccc(Cl)cc3)c(=O)c3c(N)scc23)cc1	8.3µM*	/	24%	/	/
CC(C)Oc1ccc(C(CCN)C2CCCCC2)cc1 (configuration not stated)	?	?	-5%	?	13µM*
CCc1cccc(C)c1NC(=O)Cn1ccn(-c2ccc(F)cc2)c(=O)c1=O	/	-2%	/	/	-11%
COC(=O)NCC(c1cccnc1)N1CCN(c2ccc(F)cc2)CC1 (configuration not stated)	/	-9%	/	/	-9%
Cc1ccc2nc(-c3cccc(-c4cccc(Cl)c4)c3)c(NCc3ccccc3)n2c1	10µM*	-24%	-4%	7.4µM*	i
SMILES	Pf growth 96h	VACV Venus inh	AMA1-RON2 inh	Pf growth 48h	VACV mCherry inh
COc1ccc(-n2c(C)cc(C(=O)Cn3c(NCCO)nc4ccccc43)c2C)cc1	10µM*	-24%	-22%	0%	-3%
CCOc1ccccc1C(=O)Nc1cc(-c2ccc(C)cc2)no1	/	-14%	/	/	-9%
CCOC(=O)c1sc(NC(=O)CCCn2nc([N+](=O)[O-])c(Cl)c2C)c(C(=O)OCC)c1C	1.3µM*	-8%	-28%	2%	-15%
COc1ccc(-n2nc(C(=O)NCC(=O)NC(C)C)c3ccccc3c2=O)cc1Cl	32%	/	17%	-17%	/
CC(Nc1cc(N2CCN(S(C)(=O)=O)CC2)ccc1[N+](=O)[O-])c1ccccc1 (configuration not stated)	-5%	?	-11%[2.32 µM]	?	-26%
CN(C)c1ccc(-c2noc(C3CCN(S(=O)(=O)c4cccc(Cl)c4)CC3)n2)cc1	0.19µM*	/	-2%	?	/
COc1cccc(=O)c2c(C)n(-c3ccc(C(=O)O)cc3)c(C)c12	23%	9%	3%	?	12%
CC1CC1C(=O)Nc1nc(-c2ccccn2)cs1 (configuration not stated)	3.7µM*	-12%	22%	/	/
O=C(Nc1cccnc1)c1ccc2c(c1)C(=O)N(Cc1cccnc1)C2=O	9.3µM*	/	-7%	3%	/
CCOC(=O)c1cc(-c2ccco2)nc2c1c(C)nn2-c1ccccc1	14%	-4%	9%	9.3µM*	-15%
c1cnc(N2CCN(c3ncc4c(n3)CCNC4)CC2)nc1	/	0%	/	/	-4%
CCOc1ccccc1C(=O)NC1(C(F)(F)F)C(=O)Nc2c1c(=O)[nH]c(=O)n2-c1ccccc1 (configuration not stated)	/	-9%	/	/	-11%
COc1ccc(O)c(CN2CCC3(CCC(CNC(=O)c4ccccc4)O3)CC2)c1 (configuration not stated)	/	-17%	/	/	-17%
Cn1nnnc1SCc1nc2scc(-c3ccccc3)c2c(=O)[nH]1	11%	/	-7%	-9%	/
COc1ccccc1NC(=O)CSc1oc(-c2ccccc2)nc1S(=O)(=O)c1ccc(C)cc1	/	-12%	/	/	-22%
COc1ccccc1OCC(=O)Nc1cc(C(F)(F)F)ccc1-n1cncn1	?	-11%	2%	9.3µM*	-5%
CC(C)n1nnnc1SCC(=O)N1CCOCC1	13µM*	1%	-22%	5%	-14%
c1ccc(CN2CCC(N3CCN(Cc4ccc5c(c4)OCO5)CC3)CC2)cc1	?	5%	-2%	15µM*	-22%
Cc1ccccc1CNC(=O)Cn1nc(C)c2nn(-c3ccc(Cl)cc3)c(C)c2c1=O	/	-18%	/	/	-17%
O=c1c2c(nc3c(-c4ccc(Cl)cc4)c[nH]n13)CCC2	-13%	-26%	48%	10µM*	-6%

Source: PubChem (National Center for Advancing Translational Sciences (NCATS))
